Shown are actives, neighbours in structure and some others; about 14% of the full set was active somewhere.
Lassa entry inh: qHTS for Inhibitors of binding or entry into cells for Lassa Virus. AID 540256, 2011. Lassa virus pseudotype entry inhibition, cell reporter. Potency, µM (highest dose often 37.9 µM), without a hit: at the top dose activity change, negative = inhibition, actives largely listed as inhibitors. 300,000 compounds, 1.2% hits; calls by dose curve; tested in HEK293 cells; note: potency is the fitted concentration of half-maximal effect; nearly all actives have a fitted effect of over 50% in size
Pf growth 48h: Primary qHTS for delayed death inhibitors of the malarial parasite plastid, 48 hour incubation; AID 504832, 2011; Potency, µM (highest dose often 28.7 µM), for inactives: at the highest dose activity change, negative = inhibition, hits mostly inhibitors; P. falciparum luciferase growth in erythrocytes, 48 h; 310,000 compounds, 5.9% hits; note: potency is the fitted concentration of half-maximal effect
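Erythrocytes infected with P. falciparum carrying an integrated firefly luciferase reporter (2% hematocrit, 0.1% parasitemia final) were exposed to compounds in RPMI 1640 with 0.5% Albumax at 37 C, 5% CO2. Growth inhibition was scored as reduced luminescence.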
Pf growth 96h: Primary qHTS for delayed death inhibitors of the malarial parasite plastid, 96 hour incubation. Potency, µM (titrated, usually from 28.7 µM), inactives show at the highest dose activity change, negative = inhibition, hits mostly inhibitors. 320,000 compounds, 6.9% hits. P. falciparum luciferase reporter growth, 96 h; note: potency is the fitted concentration of half-maximal effect
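P. falciparum expressing integrated firefly luciferase, in erythrocytes at 2% hematocrit, 0.05% parasitemia, incubated with compounds 96 h at 37 C, 5% CO2. Growth inhibition read as loss of luminescence; two-generation exposure targets delayed-death apicoplast inhibitors.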
MARV entry inh: qHTS for inhibitors of binding or entry into cells for Marburg Virus. Marburg virus pseudotyped entry inhibition, cell reporter. Potency, µM (series often up to 37.8 µM), for inactives: at the top dose activity change, negative = inhibition, hits mostly inhibitors. 300,000 compounds, 1.8% hits; calls by dose curve; tested in HEK293 cells; note: potency is the fitted concentration of half-maximal effect
HCMV inh: qHTS Assay for inhibitors of the human cytomegalovirus (HCMV). HFF cells, HCMV-luciferase reporter, 72 h; stronger effect = lower value. activity change, negative = inhibition, % at 57.5 µM. 410,000 compounds, 4.5% hits. AID 1259415, 2018; in the data active = activity change below about -60%; inconclusive = no clear call, values can overlap the other calls; inactive = above about -39%
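Compounds were evaluated in HFFs infected with an HCMV luciferase reporter virus (MOI 1 PFU/cell). Luciferase in lysates collected 72 h post infection served as the replication measure.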
HCV inh: qHTS Assay for Inhibitors of Hepatitis C Virus (HCV); Huh7.5.1 HCVcc-Cre infection, luciferase reporter, 44 h; Potency, µM (titrated, usually from 41.8 µM), without a hit: at the top dose activity change, negative = inhibition, most hits filed as inhibitors; 340,000 compounds, 3.4% hits; note: potency is the fitted concentration of half-maximal effect
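Infectious HCVcc-Cre (~0.5 moi) was added to cells just after compound, with cells seeded 4 h earlier at 1,000 per well. Luciferase activity after 44 h culture reported infection; substrate was incubated 15 min at room temperature before reading.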
Starred values were filed as active, the others as inactive; ? = inconclusive; . = no result shown; ! = not active in a repeat; [ ] = another dose, or the depositor's remark. Unless noted, calls come from the whole dose curve; as a rule, active = well fitted inhibition curve with a large enough effect; inconclusive = small, poorly fitted or top-dose-only effect, or another doubt; inactive = no such curve, though single readings can be large or run the other way. % is set by controls: 0 for no effect and ±100 for the full control effect.

SMILES	Lassa entry inh	Pf growth 48h	Pf growth 96h	MARV entry inh	HCMV inh	HCV inh
O=C(Cn1c(=O)oc2cc(Cl)ccc21)Nc1cccc(C(F)(F)F)c1	7%[46.1 µM]	.	.	.	?	.
COc1cc(C2C(C#N)=C(N)Oc3cc(O)ccc32)cc2c1OCO2 (stereo not drawn)	-22%	-12%	53%	?	102	2%
Cc1cccc(NC(=O)c2sc3nc(C)nc(N4CCOCC4)c3c2C)c1	.	.	.	.	-22	.
COc1ccc(OCc2cc(C(=O)NCCCc3ccccc3)no2)c(Cl)c1	-17%	?	9.3µM*	-29%	-10	-16%
O=C(c1ccc(Cl)nc1)N1CCN(C/C=C/c2ccccc2)CC1	?	-25%	19%	?	-8	-18%
CCOC(=O)N1CCN(c2c(NCCCN(C)c3ccccc3)c(=O)c2=O)CC1	.	.	18%	.	-75*	-1%
O=C(c1ccco1)N1CCN(Cc2cc(=O)oc3cc(O)ccc23)CC1	.	5%	?	.	-14	-24%
CC1(C)CC(NC(=O)COc2ccc(Cl)cc2Cl)CC(C)(C)N1	.	19%	33%	-1%[46.1 µM]	0	?
O=[N+]([O-])c1cnccc1-n1nnc2ccccc21	.	.	.	.	-63*	.
N#CCCN(NC1=NS(=O)(=O)c2ccccc21)C(=O)c1ccccc1Br	4%[46.1 µM]	15%	3.3µM*	?	.	8%
CN1C(=O)SC(Nc2ccccc2C(=O)O)C1=O (stereo not drawn)	5%	6%	1.3µM*	3%	-29	6%
Cc1ccc(Cl)cc1N1CCN(C(CC(C)C)c2nnnn2CC2CCCO2)CC1 (stereo not drawn)	-12%	?	0%	-4%	-19	8%
COC(=O)C1=NOC2(C=C(Br)C(OC)=C(Br)C2=O)C1 (stereo not drawn)	?	.	.	-42%[14.2 µM]	.	.
COc1ccc2cc(C(=O)C3CCCN(C(=O)CSc4nnc(C)o4)C3)ccc2c1 (stereo not drawn)	-23%[46.1 µM]	-12%	?	?	-66*	?
COCCNC(=O)C(c1ccc(Cl)cc1)N(Cc1ccco1)C(=O)CCC(=O)Nc1ccccn1 (stereo not drawn)	5%	0%	13µM*	1%[46.1 µM]	-26	24%
O=C(Nc1ccccc1N1CCOCC1)c1ccc([N+](=O)[O-])s1	-22%	.	.	?	?	11µM*
COc1ccc(OC)c(C2=Nn3c(nnc3-c3ccncc3)SC2)c1	?	.	.	4µM*	0	-22%
COc1ccc(/C=N/n2cnnc2SCc2ccc(OC)cc2)cc1	2.5µM*	?	3%	-13%	-25	-7%
O=C(NC(=S)Nc1ccc(N2CCCC2)cc1)c1ccc(F)cc1	?	?	34%	0%	-28	-13%
Cc1ccc(CN2C3CCCC2CC(NC(=S)NCc2ccccc2)C3)cc1 (stereo not drawn)	?	12µM*	0%	?	-67*	?
Cc1ccc(-n2nc3c(N4CCC(C(=O)NCc5ccccc5C)CC4)nnc(C)c3c2C)cc1	.	?	?	.	.	6.3µM*
O=c1[nH]c(CN2CCN(C/C=C/c3ccccc3)CC2)nc2ccccc12	2%	-18%	.	?	8	-18%
CCN(CC(=O)Nc1c(F)cccc1F)C(=O)c1ccc(NC(=O)CC2SC(N3CCCC3)=NC2=O)cc1 (stereo not drawn)	2%	0%	13µM*	-11%	-4	5%
COc1ccc([N+](=O)[O-])cc1-c1[nH]c(-c2ccc(C(=O)O)cc2)nc1-c1ccccc1	.	8.3µM*	?	.	-14	9%
O=C(NCc1cccnc1)c1cccc(S(=O)(=O)Nc2cccc(Cl)c2)c1	-18%	?	?	?	-36	-9%
SMILES	Lassa entry inh	Pf growth 48h	Pf growth 96h	MARV entry inh	HCMV inh	HCV inh
COc1ccc(-c2nc(S(=O)(=O)c3ccc(Cl)cc3)c(N3CCCCCC3)o2)cc1	-7%[46.1 µM]	.	.	4%[46.1 µM]	-7	.
COc1ccc2nc3c(cc2c1)c(NC(=O)CC(C)C)nn3CC(C)C	.	5.2µM*	?	.	-37	-19%
CCC(c1nnnn1C1CCCCC1)N1CCN(C(=O)c2ccco2)CC1 (stereo not drawn)	-8%	?	-1%	-12%[46.1 µM]	-24	8%
CCOC(=O)C(=O)NCC(c1cccs1)S(=O)(=O)c1ccc(F)cc1 (stereo not drawn)	-16%	?	12µM*	22%[46.1 µM]	-9	0%
CC(=O)N1CCN(c2ccc(S(=O)(=O)N3CCCCC3)cc2[N+](=O)[O-])CC1	3%	.	.	?	-23	-6%
CCCOc1ccc(C(=O)NCC2OCCc3ccccc32)cc1 (stereo not drawn)	10%[46.1 µM]	.	.	4%[46.1 µM]	3	.
CCOC(=O)C1=CCN(S(C)(=O)=O)C1c1ccc(Cl)cc1 (stereo not drawn)	.	.	.	.	11	.
CCCCn1nc(NC(=O)c2cccs2)c2cc3cc(OC)ccc3nc21	-18%	?	.	?	-36	10µM*
COc1ccc2c(c1)C(=O)C(=O)N2CCS(=O)(=O)c1ccccc1	.	-10%	?	.	?	23%
COc1ccc(OC)c(Nc2ccc(Nc3cc(OC)ccc3OC)nn2)c1	-15%	?	9.3µM*	?	-86*	?
CN1C[C@H](C(=O)N[C@]2(C)O[C@@]3(O)[C@@H]4CCCN4C(=O)[C@H](Cc4ccccc4)N3C2=O)C[C@@H]2c3cccc4[nH]cc(c34)C[C@H]21	?	7.6µM*	?	1.1µM*	.	.
COc1cc(OC)c(N(C)S(=O)(=O)c2cccc(C(=O)Nc3nccs3)c2)cc1Cl	?	.	.	8.9µM*	?	?
CC(C)(C)OC(=O)NCCCCCNC(=O)c1nc[nH]c1C(=O)N1CCN(c2ccccc2)CC1	.	.	.	.	-29	7%
CC1=CC(=NOC(=O)/C=C/c2ccccc2)C=C(C)C1=O	5%	?	-46%	-13%[46.1 µM]	-31	?
CCc1noc(C)c1C(=O)N1CCN(c2cccc(C)c2C)CC1	?	?	4%	-18%	-33	2%
O=C(CSc1nc2ccsc2c(=O)n1Cc1ccccc1F)NCc1ccccc1Cl	-2%[46.1 µM]	.	.	.	-91*	.
COc1cccc(-c2oc3c(c2C#CCCO)C(O)CCC3)c1 (stereo not drawn)	.	.	.	.	5	.
CC(C)C#Cc1cnc2c(c1)C(=O)N([C@H](C)CO)C[C@@H](C)[C@H](CN(C)C(=O)Nc1ccccc1F)O2	.	.	.	.	-1	.
CCCNC(=S)Nc1ccccc1	.	?	17%	.	-65*	9%
OC(COCc1cccs1)CN1CCCCCC1 (stereo not drawn)	4%	13µM*	5%	12%	2	-22%
C#CCOCCOCCOCCNc1nc(N2CCN(C(=O)[C@H](CCCCN)n3cc([C@@H](N)CO)nn3)CC2)nc(N2CCN(C(=O)[C@H](Cc3cc4ccccc4[nH]3)n3cc([C@@H](N)CC(C)C)nn3)CC2)n1	.	7%	-7%	.	.	.
Cc1ccc(-c2csc(-c3nc(-c4ccc(Br)s4)cs3)n2)cc1	21%[46.1 µM]	.	.	?	-3	.
OC1CCC(Nc2nccc3[nH]c(-c4ccccc4Cl)nc23)CC1 (stereo not drawn)	.	.	.	.	-11	.
